Most compounds without a hit are left out; they make up all but 0.95% or so of the library.
SK-BR-3 tox 24h: SK-BR-3 proliferation inhibitors; AID 847; hit rate 0.47% among 41,000; SK-BR-3 viability, CellTiter-Glo ATP luminescence, 24 h; active compounds read low; viability, % at 10 µM;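 active = viability at or below the median of all test compounds minus 3 SD, in both replicates if run twice, cut at about 45% in these data; inconclusive = duplicate replicates that disagree with each other; inactive = viability above that cutoff in every replicate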
Cdc25B block: human M-phase inducer phosphatase 2 inhibition | inhibition, %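 (compounds tested at 10 µM final in the well)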 | recombinant Cdc25B, OMFP fluorescence Ex485/Em525 | hit rate 0.1% among 65,000 | AID 368; in the data active = inhibition above about 50%
DUSP1 inh: human dual specificity phosphatase 1 inhibition; recombinant MKP-1, OMFP hydrolysis fluorescence; P28562; inhibition, %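 (compounds tested at a single concentration somewhere between 10 and 100 µM)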; hit rate 0.15% among 65,000; AID 374;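 active = inhibition above about 50%, limit read from the data; inconclusive = inhibition over screen mean plus 3 SD, below that limit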
Target sequence (P28562 whole entry, looked up): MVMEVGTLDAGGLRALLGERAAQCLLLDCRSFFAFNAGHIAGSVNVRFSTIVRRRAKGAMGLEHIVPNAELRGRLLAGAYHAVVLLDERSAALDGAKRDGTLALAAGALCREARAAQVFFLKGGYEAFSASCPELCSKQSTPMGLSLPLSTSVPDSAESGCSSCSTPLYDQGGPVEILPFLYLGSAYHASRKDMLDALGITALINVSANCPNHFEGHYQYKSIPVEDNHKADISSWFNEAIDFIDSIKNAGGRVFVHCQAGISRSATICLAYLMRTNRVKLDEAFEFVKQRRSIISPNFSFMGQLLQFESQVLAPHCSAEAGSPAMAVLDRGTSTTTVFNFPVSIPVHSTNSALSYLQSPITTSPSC
WNV NS2B-NS3 inh: WNV NS2B-NS3 proteinase inhibition; z-score (test concentration not listed); AID 577; P06935; WNV NS2B-NS3 protease, fluorogenic substrate Ex360/Em465; active compounds read low; hit rate 0.18% among 65,000; in the data active = z-score below about -3
Target sequence (P06935 1371-1501 limits assumed): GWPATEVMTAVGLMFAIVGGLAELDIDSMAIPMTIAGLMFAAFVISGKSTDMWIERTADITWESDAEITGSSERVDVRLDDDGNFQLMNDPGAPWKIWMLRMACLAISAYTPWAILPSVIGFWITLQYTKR
Target sequence (P06935 1502-1679 limits assumed): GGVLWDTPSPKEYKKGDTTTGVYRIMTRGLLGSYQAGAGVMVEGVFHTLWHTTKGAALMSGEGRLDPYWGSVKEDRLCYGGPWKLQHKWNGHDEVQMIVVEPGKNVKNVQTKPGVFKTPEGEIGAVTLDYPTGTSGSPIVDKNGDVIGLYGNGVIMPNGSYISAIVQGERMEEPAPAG
ROCK2 inh: blocks human Rho kinase 2 activity; purified ROCK2, Kinase-Glo ATP depletion luminescence; inhibition, % at 6 µM; hit rate 0.35% among 60,000; AID 604;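 active = inhibition above the screen-wide mean inhibition plus 3 SD, cut at about 18% in these data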
PKA kinase inh: PKA (human) kinase inhibition | P17612 | hit rate 0.1% among 65,000 | PKA Kemptide phosphorylation, Kinase-Glo ATP luminescence | inhibition, % at 6 µM;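 active = inhibition above the screen-wide mean inhibition plus 3 SD, cut at about 21% in these data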
Redox 05 DTT: redox cycling H2O2 generation, Cdc25B counter-screen; shares compounds with Cdc25B block; cell-free redox cycling H2O2 generation, 0.5 mM DTT; hit rate 50% among 30; AID 682; EC50, µM; in the data active = EC50 below about 30 µM
Redox 1 DTT: counter-screen for Cdc25B probes: redox cycling H2O2 in 1 mM DTT; cell-free redox cycling H2O2 generation; EC50, µM; shares compounds with Cdc25B block; 30 tested, under 10 active; in the data active = EC50 below about 50 µM
Redox H2O2: counter-screen for MKP-1 and MKP-3 probes: redox cycling H2O2 generation; shares compounds with DUSP1 inh; DTT, phenol red/HRP; EC50, µM; 60 tested, under 10 active; call rule not given here
Each line names hits and unclear results; the compound was inactive in the other large screens (follow-up assays come after a bar, where shown).

Cn1c(CSCc2ccc(Cl)c(Cl)c2)nnc1SCC(=O)Nc1nccs1	ROCK2 inh 25
Cc1nnc(SCc2ccccc2F)n1NCc1cccs1	none
NC(=O)c1sc2nc3c(c(-c4ccco4)c2c1N)CCC3	ROCK2 inh 35.1
Cc1cc(C)nc(N2CCC(C(=O)NCc3cccc(C(F)(F)F)c3)CC2)n1	SK-BR-3 tox 24h 40
Cc1ccsc1C(C(=O)NC1CCCCC1)N(C(=O)c1csnn1)C1CC1 (centres undefined)	none
COc1ccc(CCN2CCC(Nc3nc4ccccc4n3Cc3ccc(F)cc3)CC2)cc1	SK-BR-3 tox 24h 24
CCN=C(NCC)SC1CC(=O)N(c2cccc(OCC)c2)C1=O (centres undefined)	none (no result: SK-BR-3 tox 24h)
O=C(Cn1cnc2c(nnn2Cc2ccccc2F)c1=O)NCc1ccco1	none (no result: SK-BR-3 tox 24h)
COc1ccc(CCC(=O)NC2=NCCS2)cc1OC	none (no result: SK-BR-3 tox 24h)
Cc1cc(NC(=O)c2ccc(S(=O)(=O)N3CCCC3)cc2)nc2c1c(=O)oc1ccccc12	DUSP1 inh 67 (no result: SK-BR-3 tox 24h, ROCK2 inh) | Redox H2O2 inactive
O=C(c1cccs1)c1no[n+]([O-])c1C(=O)c1cccs1	DUSP1 inh 91 | Redox H2O2 inactive
Cn1nc(C(=O)Nc2c(-c3ccccc3)nc3sccn23)c2ccccc2c1=O	none (no result: SK-BR-3 tox 24h)
Cc1nc(-c2c(-c3ccc(O)cc3O)noc2C(F)(F)F)cs1	none
O=C1C(=C2CCCCC2)SC(=S)N1Cc1ccco1	none
CCn1c(=O)cc(SCC(=O)N2CCN(Cc3ccc4c(c3)OCO4)CC2)c2ccccc21	DUSP1 inh 56 (no result: SK-BR-3 tox 24h, ROCK2 inh)
COc1ccc(OC)c(NS(=O)(=O)c2ccc(Cl)s2)c1	none
CCCCCC#CCC#CCC#CCC#CCCCC(=O)O	none | Redox H2O2 inactive
Cc1cc2ccccc2c(=O)n1CC(=O)Nc1ccc2c(c1)OCO2	PKA kinase inh 22.5
Cc1nn(-c2ccccc2)c2sc(C(=O)O)cc12	Cdc25B block 102 (no result: ROCK2 inh)
O=C1CC(c2ccc(F)cc2)CC(O)=C1C=NCCN1CCN(C(=O)Nc2ccccc2)CC1 (centres undefined)	none
COc1ccc(Br)cc1/C=c1\sc2nc(-c3ccco3)nn2c1=O	Cdc25B block 61, DUSP1 inh 58, WNV NS2B-NS3 inh -3 | Redox 05 DTT inactive | Redox 1 DTT inactive | Redox H2O2 inactive
Nc1c(N2CCCC2)cc(Cl)c2nonc12	DUSP1 inh 72 | Redox H2O2 inactive
Cc1ccc2nsnc2c1S(=O)(=O)N1CCN(C(=O)C2CCCO2)CC1 (centres undefined)	SK-BR-3 tox 24h 36.8
Cc1noc(C)c1CSc1ncnc2ccccc12	none
N#Cc1cccc(NC(=O)CSc2ccccc2)c1	ROCK2 inh 18.6
Cc1ccc2c(c1C)NC(C(=O)O)C1CC=CC21 (centres undefined)	Cdc25B block 53, DUSP1 inh inconclusive | Redox 05 DTT inactive | Redox 1 DTT inactive
CCOC(=O)C(C(=O)OCC)c1cc(Br)c2noc3c2c1C(=O)c1ccccc1-3	SK-BR-3 tox 24h 26, Cdc25B block 62 (no result: ROCK2 inh) | Redox 05 DTT 26 | Redox 1 DTT 46
Nc1nnc(-c2cccnc2)s1	none (no result: SK-BR-3 tox 24h)
CCCCCNC(=O)c1ccc2c(=O)[nH]c3c(C(=O)NCC4CCCO4)sc(=S)n3c2c1 (centres undefined)	DUSP1 inh 55 (no result: SK-BR-3 tox 24h) | Redox H2O2 inactive
FC(F)(F)c1ccc(N2CCOCC2)c(Nc2nc3ccccc3n3cnnc23)c1	DUSP1 inh 61 (no result: SK-BR-3 tox 24h) | Redox H2O2 inactive
COc1ccc(NC(=O)CN(c2ccc(C)cc2)S(C)(=O)=O)c(OC)c1	none (no result: SK-BR-3 tox 24h)
Cc1ccc(NC(=O)Cn2c(=O)n(CCCCC(=O)NCc3ccco3)c(=O)c3ccccc32)cc1	SK-BR-3 tox 24h 43
O=C(c1cccs1)N1CCN(C(=O)c2ccco2)c2ccccc2C1	WNV NS2B-NS3 inh -4.8
CCOC(=O)C1CCN(S(=O)(=O)c2ccc(NC(=O)OC)cc2)CC1	none
O=c1cc(NCc2ccco2)[nH]c(=O)n1-c1ccc(Br)cc1	none (no result: SK-BR-3 tox 24h, ROCK2 inh)
O=C(CSC1=NCCS1)Nc1nc2c(s1)CCCC2	SK-BR-3 tox 24h 42.5
O=C(Nc1ccc2nc(-c3ccco3)c(-c3ccco3)nc2c1)N1CCCCCC1	Cdc25B block 51, DUSP1 inh 51 | Redox 05 DTT inactive | Redox 1 DTT inactive | Redox H2O2 inactive
COc1ccc(-n2c(NC(=O)c3ccco3)c(C#N)c3nc4ccccc4nc32)cc1	none | Redox H2O2 inactive
COc1ccc(-n2nnnc2SCC(=O)Nc2ccc3c(c2)OCCO3)cc1OC	none
O=C(CCCCn1c(=O)c2ccccc2n(CC(=O)Nc2ccc(F)cc2)c1=O)NCc1ccco1	none
O=C1CC(N2CCN(S(=O)(=O)c3cccc(C(F)(F)F)c3)CC2)C(=O)N1Cc1ccccc1 (centres undefined)	none (no result: SK-BR-3 tox 24h)
CCOC(=O)CSc1cc(C)nc(NC(C)=O)n1	none
COc1ccc(/C(O)=C2/C(=O)C(=O)N(CCCN(C)C)C2c2ccco2)cc1Cl (centres undefined)	none
N#Cc1c(N)sc(=S)c2c1CCN(Cc1ccccc1)C2	Cdc25B block 102, DUSP1 inh 100 (no result: SK-BR-3 tox 24h) | Redox 05 DTT 13 | Redox 1 DTT 24 | Redox H2O2 35
CC1(c2ccccc2)NC(=O)N(CC(=O)Nc2cccc(C#N)c2)C1=O (centres undefined)	none (no result: SK-BR-3 tox 24h)
COc1cc(/C=N\n2nnnc2N)ccc1OCc1ccc(F)cc1	ROCK2 inh 18 (no result: SK-BR-3 tox 24h)
CCOc1ccccc1-n1c(SCC(=O)Nc2ccc(CC)cc2)nc2n[nH]c(C)c2c1=N	SK-BR-3 tox 24h 30
CCCCn1c2nc3ccccc3nc2c2c(=N)oc(C)nc21	none (no result: ROCK2 inh)
COc1ccccc1C(=O)N1CCN(c2cccc(Cl)c2)CC1	SK-BR-3 tox 24h 40.2 (no result: ROCK2 inh)
CC(=O)OCCNc1cc(N2CCN(C)CC2)c2noc3c2c1C(=O)c1ccccc1-3	none (no result: SK-BR-3 tox 24h)
Cc1nc(Cc2nnc(SCc3nc(N)nc(Nc4ccccc4C)n3)o2)cs1	SK-BR-3 tox 24h 36.0 (no result: ROCK2 inh)
O=C(Nc1cccc(NC(=O)c2nccc3ccccc23)c1)c1ccco1	none (no result: SK-BR-3 tox 24h)
Cc1ccccc1Nc1cc2ccccc2c(=O)[nH]1	Cdc25B block 81 | Redox 05 DTT inactive | Redox 1 DTT inactive
O=C(NC1CCCC1)c1ccc2nc[nH]c2c1	none
CC(=O)C1C(c2ccc(F)c(F)c2)NC(=O)NC1(O)C(F)(F)F (centres undefined)	none
CCn1c(SCC(=O)Nc2ccc3c(c2)c2ccccc2n3CC)nnc1-c1ccco1	DUSP1 inh 64, WNV NS2B-NS3 inh -3 (no result: SK-BR-3 tox 24h) | Redox H2O2 inactive
Cc1nn(-c2ccccc2)c2sc(C(=O)OC3CCOC3=O)cc12 (centres undefined)	WNV NS2B-NS3 inh -3.5 (no result: SK-BR-3 tox 24h)
CCC(=O)Nc1c(C#N)c2nc3ccccc3nc2n1-c1ccccc1C	none

Assay outcomes deposited in PubChem BioAssay by several laboratories.
